# Compound activity deposited in PubChem by several laboratories.
# A selection: hits, their analogues and other compounds. The true share with any hit is near 3.7%.
# Rv3671c inh = Rv3671c (M. tuberculosis) protease inhibition | inhibition, % at 5.96 µM | 320,000 tested, 0.048% active | AID 2606 | P9WHR9; in the data active = inhibition above about 38%;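 also: extracellular domain of Rv3671c used as enzyme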
# Mtb betalactam = beta-lactam sensitization of Mtb H37Rv. 330,000 tested, 0.27% active. M. tuberculosis H37Rv growth with meropenem, percent inhibition. inhibition, % at 25 µM; call rule not given here;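 also: growth measured after seven days incubation then overnight dye step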
# FBA Mtb inh = inhibits M. tuberculosis FBA enzyme. inhibition, % at 1 µM. purified M. tuberculosis FBA, fluorescence read-out. 360,000 tested, 2.3% active. AID 588726. P9WQA3; in the data active = inhibition above about 27%
# Target sequence (P9WQA3 whole entry, looked up): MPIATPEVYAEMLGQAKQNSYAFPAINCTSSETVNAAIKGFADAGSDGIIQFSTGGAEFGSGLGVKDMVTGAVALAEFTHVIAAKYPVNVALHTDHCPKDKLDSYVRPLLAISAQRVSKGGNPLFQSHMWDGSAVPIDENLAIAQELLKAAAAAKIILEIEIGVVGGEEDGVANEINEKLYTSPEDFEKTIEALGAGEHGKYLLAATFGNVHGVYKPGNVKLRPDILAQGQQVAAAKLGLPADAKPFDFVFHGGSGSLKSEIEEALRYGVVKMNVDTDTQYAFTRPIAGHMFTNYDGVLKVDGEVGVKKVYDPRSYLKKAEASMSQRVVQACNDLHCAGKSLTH
# FadD28 binding = inhibitors of Mycobacterium tuberculosis FadD28 bisubstrate binding | 360,000 tested, 0.22% active | FadD28 bisubstrate probe binding, fluorescence polarization | inhibition, % at 12.5 µM; in the data active = inhibition above about 8.5%, passing the limit was not always enough
# GDH-TPI inh = inhibits GDH-TPI coupling enzymes, artifact for Mtb FBA screen. AID 588335. inhibition, % at 4.8 µM. 360,000 tested, 1.2% active. GDH-TPI coupled enzyme counterscreen, NADH absorbance; in the data active = inhibition above about 30%
# Mtb UGM inh = blocks M. tuberculosis UGM enzyme; purified UGM, fluorescence polarization probe displacement; 320,000 tested, 0.06% active; AID 504406; P9WIQ1; inhibition, % at 10 µM; in the data active = inhibition above about 10%, passing the limit was not always enough
# A number is an active result; – = inactive; · = not tested or not shown; + = active, no number.
SMILES,Rv3671c inh,Mtb betalactam,FBA Mtb inh,FadD28 binding,GDH-TPI inh,Mtb UGM inh
COc1ccc2cc3cc(C(=O)NCCC(C)C)oc3nc2c1,–,–,134.1,–,–,–
Cc1ccc(S(=O)(=O)N2C[C@H]3C(=O)C[C@@H](c4ccccc4)N(S(=O)(=O)c4ccc(C)cc4)[C@H]3C[C@H]2c2ccccc2F)cc1,·,·,–,–,·,·
COc1ccc(Nc2nc(-c3ccccc3)nc3ccccc23)cc1S(=O)(=O)N1CCOCC1,–,–,–,–,40.3,–
COc1cc(/C=N/NC(=O)c2cnccn2)cc(OC)c1OC,–,–,–,–,32,·
O=P1(NC2CCCCC2)OCC2(CO1)COP(=O)(NC1CCCCC1)OC2 (stereo not drawn),·,·,–,–,–,·
COc1ccc(-c2oc3cccnc3c2C#CCO)cc1,–,–,+,–,32,–
COc1ccc(C2C(C(=O)c3cccs3)=C(O)C(=O)N2c2nncs2)cc1 (stereo not drawn),–,–,–,–,–,13
COc1ccc(C(=O)OCC(=O)NC(=O)NC2CCCC2)cc1OC,–,–,–,–,–,–
C=CCc1c(C)nc(SC)nc1Nc1ccc(C(C)=O)cc1,–,–,–,–,48,–
CC1(C(=O)NS(=O)(=O)C2CC2)CCN(C(=O)c2cccc(OC(F)(F)F)c2)C1 (stereo not drawn),·,·,–,–,–,·
CCc1ccc(Nc2n[n+](C)c(-c3ccncc3)s2)cc1,–,–,–,–,–,–
COc1cccc(/C=C/C(=O)N2CCN(S(=O)(=O)c3ccccc3)CC2)c1,·,·,–,–,–,·
CCc1c(C)c2cc(Cl)c(O)c(CN(C)C)c2oc1=O,–,–,·,–,32,–
NC(c1csc(Nc2cc(Oc3ccccc3)ncn2)n1)c1ccccc1Cl (stereo not drawn),·,·,–,–,–,·
Cc1cc(=O)[nH]c(N/N=C/C=C/c2ccccc2)n1,–,–,–,–,38,–
Cc1cc(=O)[nH]c(N/N=C/c2ccc(Br)s2)n1,–,–,–,–,42,–
CCN(CC)S(=O)(=O)c1cccc(-c2csc(C)n2)c1,–,–,–,–,–,–
O=C(CNC(=O)c1ccc(Cl)cc1Cl)OCCOc1ccccc1F,–,–,–,–,–,–
C=CCn1c(CC(=O)OC)csc1=Nc1ccc(C(C)=O)cc1,–,–,–,–,30.8,–
O=C(COc1ccc2c3c(c(=O)oc2c1)CCC3)NCCN1CCOCC1,–,–,–,–,–,–
CCN(CC)C(=O)c1ncn2c1c(=O)[nH]c1ccccc12,·,·,–,–,–,·
Cc1nn(-c2ccccn2)c2c1C(=O)CC(C)(C)C2N=[N+]=[N-] (stereo not drawn),·,·,–,–,–,·
COc1cc(/C=C(\C#N)c2nc3ccccc3[nH]2)ccc1Oc1ccc([N+](=O)[O-])cn1,–,–,–,–,31.9,–
Cc1cccc(C=NOCCc2ccccc2)n1,·,·,–,–,–,·
COC(=O)C1=CN(Cc2ccccc2)C=C(C(=O)OC)C1c1ccc(O)c(OC)c1,–,–,–,–,–,–
SMILES,Rv3671c inh,Mtb betalactam,FBA Mtb inh,FadD28 binding,GDH-TPI inh,Mtb UGM inh
CN(C)C=Nc1ncc2c3ccccc3n(CCN(C)C)c2c1C#N,–,–,–,–,33,–
CC1Cc2cc(/C=C3/SC(=S)NC3=O)ccc2O1 (stereo not drawn),–,–,–,–,37,–
COc1ccc(-c2oc3ncn4nc(COc5ccccc5)nc4c3c2-c2ccc(OC)cc2)cc1,–,–,–,–,–,–
CC(=O)Oc1ccc(/C=N/NC2=NS(=O)(=O)c3ccccc32)cc1,–,–,–,–,35,–
CC(=O)Nc1cc2c3c(cccc3c1)-c1ccccc1-2,·,·,140,–,–,·
CCCCn1c(=NC(=O)c2ccco2)c(C(=O)OCC)cc2c(=O)n3ccccc3nc21,–,–,196.5,–,–,–
CC(=O)Nc1ccc2nc(-c3cccs3)[nH]c2c1,–,–,+,–,44.0,–
CN1CCN2c3ccccc3CC(C#N)(C#N)C2C1 (stereo not drawn),·,·,–,–,·,·
Nc1nc2nccc(-c3ccc(Cl)cc3)n2n1,–,–,+,–,33.9,–
C[C@H](O)[C@H](O)[C@H]1CNc2nc(N)[nH]c(=O)c2N1,–,–,73.4,–,–,–
N#CC(=C1NC(=O)c2ccccc21)c1nc2ccccc2n1CCO,·,·,–,–,–,·
O=C(Nc1ccc2c(c1)OCCO2)c1cnc2n(c1=O)CCS2,–,–,–,–,31,–
COc1cc(/C=C2/S/C(=N/S(=O)(=O)Cc3ccccc3)NC2=O)c([N+](=O)[O-])cc1OC,–,–,–,–,34,–
COC(=O)Cn1c(=O)c2c(n(Cc3ccccc3)c1=O)N/C(=C/c1ccc(OC)cc1)C2=O,–,–,–,–,40.5,–
CCC(C)NC(=O)c1cn(CC)c2cc(N3CCN(C(=O)c4ccco4)CC3)c(F)cc2c1=O (stereo not drawn),–,–,54,–,–,–
FC(F)(F)c1cc(-c2cccs2)nc2ncnn12,–,–,+,–,–,–
O=C(/C=C/c1cccc([N+](=O)[O-])c1)N1CCOCC1,–,–,–,–,–,–
CCOc1ccc(-n2c(C)cc(/C=N/Nc3nc(C)cc(=O)[nH]3)c2C)cc1,–,–,–,–,36,–
Cc1ccc(OCC(=O)NC2CC(C)(C)NC(C)(C)C2)cc1C,–,–,–,–,–,–
O=C(O)c1cccc(N2C(=O)c3cccc4cccc(c34)C2=O)c1,·,–,–,–,–,–
O=C(CSc1ccc(-c2nc3ccccc3[nH]2)cn1)Nc1ccc(S(=O)(=O)N2CCCC2)cc1,–,–,–,21.5,–,–
Nc1nnc(CC(=O)N/N=C/c2ccc(-c3ccc(Cl)cc3Cl)o2)s1,–,–,–,–,38,–
COCCCNC(=O)/C(C#N)=C/c1c(N2CCN(C)CC2)nc2ccccn2c1=O,–,–,139.5,–,–,–
N#Cc1c(-c2ccccc2)cc(-c2ccccc2)[nH]c1=O,–,–,–,–,–,–
O=C(COc1cc2oc(=O)c3c(c2cc1Cl)CCC3)NCCCN1CCCC1=O,–,–,–,–,–,–
SMILES,Rv3671c inh,Mtb betalactam,FBA Mtb inh,FadD28 binding,GDH-TPI inh,Mtb UGM inh
CCN1C[C@@H]2[C@@H]3C(=O)N(Cc4ccccc4)C(=O)[C@@H]3[C@](CC)(C1=O)N2C(=O)c1ccc(Cl)c(Cl)c1,·,·,–,–,–,·
CN1CCN(c2ccc(CNC(=O)c3cccc4c(-c5ccc(F)c(F)c5)coc34)cc2)CC1,·,·,–,–,–,·
CC(C)CN1C(=O)/C(=C(/C#N)C(=O)NC2CCCCC2)c2ccccc21,–,–,–,–,–,–
CC(C)c1ccccc1-n1c(SCC(=O)c2ccc3c(c2)NC(=O)CO3)nc2ccccc2c1=O,–,–,122.0,–,–,–
S=c1[nH]nc(-c2ccccc2)n1/N=C/C=C/c1ccco1,–,–,–,–,33,–
O=c1oc2c(O)c(O)cc3c(=O)oc4c(O)c(O)cc1c4c23,–,–,–,14,–,–
Cn1ccc2c(-c3ccc(C(=O)O)cc3)cc3c(c21)C1CCC3O1 (stereo not drawn),·,·,+,–,·,·
CC1=CN2C(=NC(=O)CC2(C)C(=O)N(CC(=O)NC2CCCC2)c2cc(C)cc(C)c2)C=C1 (stereo not drawn),–,–,144,–,–,–
